Experimental data: PubChem BioAssay AID624330 (Southern Research Specialized Biocontainment Screening …, 2012)
Several values for one entry are separate records, joined by “and”; a condition that tells them apart may be missing. Equal values may be shown once. Among all 340,000 compounds or so, about 2,100 (0.62%) were called active.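 How the source made its calls: active means first-screen hits whose inhibition reached a set limit at any dose in the follow-up dose series; inconclusive means inhibition above the set first-screen limit but never retested; inactive means the rest.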 Not all results are given here. Measured potencies and affinities stand elsewhere.

These compounds were tested against Rac GTPase-activating protein 1 (Homo sapiens) (UniProt Q9H0H5) (assay: MgcRacGAP GTPase-activating activity inhibitors, confirmation, biochemical, ADP Hunter fluorescence, primary and confirmatory (AID 624330;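 further: fluorescence reports GDP produced by GAP-driven GTP hydrolysis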)). Conditions: MgcRacGAP-stimulated Rac1 GTP hydrolysis, at 30 µM, stronger effect = higher value, GST-tagged Rac1 F28L mutant substrate.
Rac GTPase-activating protein 1 (Homo sapiens), sequence (Q9H0H5 whole entry, looked up): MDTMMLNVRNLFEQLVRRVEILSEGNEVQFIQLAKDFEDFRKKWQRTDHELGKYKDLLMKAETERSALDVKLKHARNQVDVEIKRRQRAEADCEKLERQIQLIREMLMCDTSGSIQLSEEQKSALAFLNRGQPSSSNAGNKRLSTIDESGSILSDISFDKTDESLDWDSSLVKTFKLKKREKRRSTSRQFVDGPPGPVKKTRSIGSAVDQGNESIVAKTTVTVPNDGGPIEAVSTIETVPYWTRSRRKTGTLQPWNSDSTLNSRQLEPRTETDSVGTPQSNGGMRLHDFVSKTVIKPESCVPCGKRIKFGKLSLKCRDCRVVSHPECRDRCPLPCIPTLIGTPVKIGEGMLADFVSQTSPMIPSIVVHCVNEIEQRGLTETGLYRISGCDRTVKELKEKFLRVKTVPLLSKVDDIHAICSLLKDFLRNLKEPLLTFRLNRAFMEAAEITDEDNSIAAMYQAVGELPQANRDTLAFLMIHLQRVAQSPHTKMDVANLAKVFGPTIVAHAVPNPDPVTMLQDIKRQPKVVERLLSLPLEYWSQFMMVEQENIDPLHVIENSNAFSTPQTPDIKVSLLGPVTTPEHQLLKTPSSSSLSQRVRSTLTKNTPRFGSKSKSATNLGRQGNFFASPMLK

inhibition, inactive:
COc1ccc(OC)c(NC(=O)COC(=O)CCCN2C(=O)c3ccccc3C2=O)c1 3.2%
C[C@@H]1COC(=O)CCC/C=C\C[C@@H](CC(=O)N(CCO)Cc2ccccc2)C(=O)N1 4.52%
COc1ccc(-c2cc3ccccc3n2CC(O)CN2CCOCC2)cc1 (stereo not drawn) 4.64%
COc1ccc(-c2cc3ccccc3n2CC(O)CN2CCC(C)CC2)cc1 (stereo not drawn) 9.85%
COc1ccc(C(=O)N/C(=C\c2ccc(-c3cccc([N+](=O)[O-])c3)o2)C(=O)NCCCN2CCOCC2)cc1 -23.2%
Cc1cccc(C)c1NC(=O)Cn1nnc(-c2ccc(N3CCOCC3)cc2)n1 3.65%
Cc1nc(N2CCN(c3ccccc3F)CC2)[nH]c(=O)c1C 6.5%
Cc1c(C(=O)N(Cc2ccncc2)CC2CCCO2)oc2c(F)cccc12 (stereo not drawn) 5.69%
COc1cc(/C=N/n2cnnc2)ccc1OC(=O)c1ccco1 16.6%
COc1cc(C=O)ccc1OC(=O)c1ccncc1 14.9%
COc1cc(C=O)ccc1OC(=O)c1cccnc1 7.23%
COc1cc(/C=N/NC(=O)c2ccncc2)ccc1OC(=O)c1cc(OC)c(OC)c(OC)c1 16.1%
COc1cc(CC(=O)OCc2cccc([N+](=O)[O-])c2)cc(OC)c1OC 2.78%
CCCCCC(=O)Nc1ccc(N2CCN(C(=O)CCC)CC2)cc1 -1.29%
CCOC(=O)C1(Cc2cccc(OC)c2)CCN(CC(O)CO)CC1 (stereo not drawn) -0.09%
CCOc1ccc(-c2nc3c(s2)CCc2onc(-c4ccc(OC)cc4)c2-3)cc1 1.06%
O=S(=O)(c1ccccc1Cl)N1CCCC1c1nc(-c2cccc(Cl)c2)no1 (stereo not drawn) 2.74%
C[C@@H](C(=O)OCC(=O)NCCc1ccc(S(N)(=O)=O)cc1)N1C(=O)C2CCCCC2C1=O (stereo partly drawn) -3.1%
CCCn1c(=S)[nH]c2cc(Cl)ccc21 9.71%
COc1ccc(-n2sc3c(c2=S)-c2cc(OC)ccc2NC3(C)C)cc1 -3.29%
COc1ccc2c(c1)-c1c(sn(-c3ccccc3)c1=S)C(C)(C)N2 18.2%
Cc1ccc(CNc2nc3ccccc3n2C)cc1 13.6%
CC(C)NC(=O)Nc1ccc2c(c1)C(=O)N([C@H](C)CO)C[C@H](C)[C@@H](CN(C)C(=O)Nc1ccc(C(F)(F)F)cc1)O2 12.5%
Cc1ccc(C(C)C)c(OCC#CCN2CCOCC2)c1 30.8%
CCCN(CCC)CCOc1cc(C)ccc1C(C)C 18.2%
O=C(c1cc2ccccc2oc1=O)N(Cc1ccccc1F)C1CCS(=O)(=O)C1 (stereo not drawn) 6.33%
OCCCNCc1ccc(Cl)cc1Cl -1.18%
COc1cc(NC(=O)n2ncc3cc(Cl)ccc32)cc(OC)c1 5.31%
COc1ccc(C)cc1NC(=O)n1ncc2cc(Cl)ccc21 8.15%
COc1ccc(S(=O)(=O)Nc2cccc(SC)c2)cc1C(=O)N1CCOCC1 9.83%
Cc1ccccc1C(=O)NC(=S)Nc1ccccc1N1CCCC1 13.5%
O=[N+]([O-])C1=C(Nc2cccc3ccccc23)CS(=O)(=O)C1 9.69%
O=[N+]([O-])c1ccc(Nc2ccc(F)cc2)nc1 6.73%
CC(=O)Nc1ccc(Nc2ccc([N+](=O)[O-])cn2)cc1 16.8%
Cc1ccc(NC2=C([N+](=O)[O-])CS(=O)(=O)C2)cc1 7.24%
O=C(CSc1ncccn1)Nc1ccc(Cl)c(S(=O)(=O)N2CCOCC2)c1 7.79%
CCOC(=O)N1CCN(CC(O)COc2c(OC)cccc2OC)CC1 (stereo not drawn) 9.23%
Cc1cc(C(=O)CCC(=O)Nc2ccc(C(N)=O)cc2)c(C)s1 15%
O=C(NC1CCCCC1)c1csnn1 -0.31%
CCOC(=O)N1CCN(Cc2ccccc2F)CC1 17.8%
Fc1ccccc1CN1CCCCCCC1 10.2%
Cc1ccccc1CN1CCN(Cc2ccccc2C(F)(F)F)CC1 25.3%
C=CCOc1ccccc1CN1CCSCC1 14.2%
O=S1(=O)CCN(Cc2ccccc2C(F)(F)F)CC1 1.13%
CS(=O)(=O)N1CCN(Cc2ccccc2C(F)(F)F)CC1 8.59%
Cc1ccc(S(=O)(=O)N2CCN(Cc3ccccc3C(F)(F)F)CC2)cc1 13%
C=CCOc1ccccc1CN1CCCCCC1 13%
O=C1CCCC2=C1C(c1cccc(O)c1)C1=C(N2)c2ccccc2C1=O (stereo not drawn) -0.19%
Cc1ccc(NC(=O)C2Cc3ccccc3C(=O)O2)cc1 (stereo not drawn) -7.83%
O=C(CN(C(=O)CCC(=O)Nc1ccccn1)C1CCCC1)NCc1ccccc1 4.99%
CCOc1ccccc1NC(=O)c1ccc2nc[nH]c2c1 4.69%
CCN(C(=O)COC(=O)c1ccc(=O)n(Cc2ccccc2)n1)C1CCCCC1 0.9%
O=S(=O)(NCC1CCCO1)c1ccc(Br)cc1 (stereo not drawn) 12.2%
CCOc1ccc(CCN2C(=S)N([C@@H](CC(C)C)CN3CCCC3CN3C(=S)NC[C@@H]3Cc3ccc(O)cc3)C[C@@H]2CC(C)C)cc1 (stereo partly drawn) 13.7%
Cc1csc(NC(=O)C2CCCN2C(=O)Oc2ccccc2)n1 (stereo not drawn) 7.03%
Cc1cc(C)nc(SCC(=O)c2ccc(F)cc2)n1 3.61%
Cc1cc(SCC(=O)O)nc2ccccc12 5.6% and 2.66%
Cc1cc(C)nc(SCC(=O)c2ccc(C)c(C)c2)n1 -8.22%
O=C(O)c1ccc(CSc2nnnn2-c2ccc(F)cc2)cc1 2.94%
Cc1cc(SCC(=O)c2ccc3c(c2)OCO3)nc2ccccc12 6.55%
COc1ccc(-n2nnnc2SCC(=O)c2ccc(O)c(O)c2)cc1 9.34%
COCCN(CC(=O)NCc1ccc(OC)cc1)C(=O)CCC(=O)Nc1nccs1 9.76%
COc1ccc(/C=C/C(=O)Oc2cc(C)[nH]c(=O)c2[N+](=O)[O-])cc1OC -3.35%
O=C(/C=C/c1ccc2c(c1)OCO2)NCCS(=O)(=O)N1CCN(c2ccccc2)CC1 -2.85%
Cc1cc(C)n(-c2cc(C)c(C)cc2Br)n1 4.26%
Cc1ccnc(Nc2nc(-c3ccccc3)cs2)c1 12.8%
Cc1ccnc(Nc2nc(-c3ccc(F)cc3)cs2)c1 7.49%
Cc1ccnc(Nc2nc(-c3ccc(Cl)cc3)cs2)c1 4.43%
COc1ccc(-c2csc(Nc3cc(C)ccn3)n2)cc1OC 13.4%
C[C@]12c3[nH]c4cc(-c5ccco5)ccc4c3CCN1C(=O)[C@@H](CC(=O)NCc1cccc(C(F)(F)F)c1)C[C@@H]2C(=O)N1CCCCC1 10.5%
CC(C)NC(=O)c1ccc(N(Cc2ccccc2)S(C)(=O)=O)cc1 4.09%
O=S(=O)(NCC1(N2CCOCC2)CCCCC1)c1ccccc1Cl -7.11%
CN1CCN(CCCC(=O)c2ccc(C3CCCC3)cc2)CC1 6.04%
O=C(O)c1cc([N+](=O)[O-])c(N2CCCC2)c([N+](=O)[O-])c1 9.56%
CCc1ccc(N(CC(=O)NC(C)(C)C)C(=O)CNC(=O)c2cccs2)cc1 11.2%
CCOC(=O)c1c(NC(=O)CCl)sc(CN(C)C)c1-c1ccccc1 -14%
Cn1c(=O)c2c(ncn2Cc2cccc(Cl)c2)n(C)c1=O 9.29%
Cc1ccc(OCC(=O)N2CCN(S(C)(=O)=O)CC2)cc1 11.9%
Cc1ccc(OCC(=O)N2CCCCCCC2)cc1 9.5%
CCN1CCN(CC2CC3C=CC2C3)CC1 (stereo not drawn) 24.6%
Cc1ccc(S(=O)(=O)N2CCN(CC3CC4C=CC3C4)CC2)cc1 (stereo not drawn) 23.4%
O=C(CCC1CCCC1)N1CCC(N2CCCCCC2)CC1 21.7%
C1=CC2CC1CC2CN1CCN(c2ccccc2)CC1 (stereo not drawn) 14.6%
O=C(CCC1CCCC1)N1CCN(C(=O)C2CC2)CC1 -4.27%
O=C(c1ccccc1F)N1CCN(CC2CC3C=CC2C3)CC1 (stereo not drawn) 27.7%
COc1ccccc1CN1CC(C(=O)NCC2(O)CCCCC2)CCC1=O (stereo not drawn) -29.3%
ONC=Nc1cccc2nonc12 4.4%
Cc1ccccc1NC(=O)COC(=O)c1cccc(S(=O)(=O)N2CCCCC2)c1 0.63%
COc1ccc(CCN(C(=O)C(F)(F)F)C(C(=O)NC2CCCCC2)c2ccc(C)s2)cc1OC (stereo not drawn) 4.06%
Cc1ccc(S(=O)(=O)N2CCN(C(=O)N(C)C)CC2)cc1 2.84%
O=C(Nn1cnc2ccccc2c1=O)c1ccc(Cl)c([N+](=O)[O-])c1 9.36%
COn1c(-n2nc(C)cc2C)nc2ccccc2c1=O 3.26%
O=C(COc1ccccc1)N1CCN(C(=O)COc2ccccc2)CC1 2.47%
O=C(COc1ccccc1)N1CCCC1 2.28%
CS(=O)(=O)N1CCN(CC2CC3C=CC2C3)CC1 (stereo not drawn) 26.4%
CCS(=O)(=O)N1CCN(CC2CC3C=CC2C3)CC1 (stereo not drawn) 3.64%
S=C(Cc1ccccc1)NCCc1ccccc1 9.14%
Cc1noc(C)c1N=Nc1ccc(Br)cc1C(=O)O 4.04%
